From PubChem BioAssay (Tox21)
Records with an inconclusive call do not appear. A structure can be active in one record and inactive in another. Calls of active or inactive are those of the source. Unless noted, calls come from the whole dose curve.

Columns and labels:
[1] = Nuclear factor erythroid 2-related factor 2/antioxidant responsive element (Nrf2/ARE) small molecule agonists: luciferase reporter gene qHTS assay in human keratinocytes (AID 1919969); note: nearly all actives have a fitted effect of over 35% in size; note: potency is the fitted concentration of half-maximal effect
[2] = molecular target: Gonadotropin-releasing hormone receptor (Homo sapiens) (UniProt P30968); experiment: Human gonadotropin-releasing hormone receptor (GnRHR) small molecule agonists, calcium flux assay in GnRHR-HEK293 cells (AID 1920063); note: nearly all actives have a fitted effect of over 35% in size
Chain of Gonadotropin-releasing hormone receptor (Homo sapiens) (P30968 whole entry, looked up): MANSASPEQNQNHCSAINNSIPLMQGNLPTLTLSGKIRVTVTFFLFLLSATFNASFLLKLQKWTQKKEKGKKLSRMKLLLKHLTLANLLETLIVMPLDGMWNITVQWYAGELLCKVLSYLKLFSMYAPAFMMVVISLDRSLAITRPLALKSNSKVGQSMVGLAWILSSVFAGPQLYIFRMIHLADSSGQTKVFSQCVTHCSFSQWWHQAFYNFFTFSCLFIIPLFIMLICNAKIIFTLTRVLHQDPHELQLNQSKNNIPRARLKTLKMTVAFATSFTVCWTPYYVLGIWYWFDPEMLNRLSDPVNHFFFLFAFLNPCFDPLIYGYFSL
Method in brief: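 Calcium-dye fluorescence, Ex/Em=480/540, recorded every 1 sec over 3 min after compound addition to GnRHR-HEK293 cells. Cells had been seeded 18 hours earlier and dye-loaded for 1 hour at 37 C. Fifteen concentrations, triplicates.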

[3] = molecular target: KiSS-1 receptor (Homo sapiens) (UniProt Q969F8); experiment: Human kisspeptin (KISS1R) small molecule agonists, calcium flux assay in KISS1R-HEK293 cells (AID 1920064; active = well fitted activation curve with a large enough effect in the repeat runs)
Chain of KiSS-1 receptor (Homo sapiens) (Q969F8 whole entry, looked up): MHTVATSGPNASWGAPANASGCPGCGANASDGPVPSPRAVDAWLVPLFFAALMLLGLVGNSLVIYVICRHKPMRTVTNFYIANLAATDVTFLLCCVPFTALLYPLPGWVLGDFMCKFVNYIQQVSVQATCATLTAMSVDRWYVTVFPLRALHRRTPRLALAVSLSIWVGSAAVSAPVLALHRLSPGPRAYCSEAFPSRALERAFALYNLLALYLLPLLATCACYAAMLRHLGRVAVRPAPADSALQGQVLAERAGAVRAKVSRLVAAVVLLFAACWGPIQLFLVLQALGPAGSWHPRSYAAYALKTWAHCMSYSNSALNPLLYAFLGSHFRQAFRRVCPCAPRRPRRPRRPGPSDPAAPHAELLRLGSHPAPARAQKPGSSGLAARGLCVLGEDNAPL
Method in brief: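 Calcium flux read-out: kinetic fluorescence at Ex/Em=480/540, 1 s intervals over 3 min, after pin-tool compound addition to dye-loaded KISS1R-HEK293 cells. Fifteen concentrations, triplicates.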

[4] = G protein-coupled receptor (GPCR) small molecule agonists, calcium flux assay: HEK293 wild type cell line counter screen (AID 1920065)
Method in brief: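 Agonist mode; 18 h seeding at 37 C, 1 h dye load at 37 C; compounds pinned from DMSO, ATP as positive control; kinetic fluorescence 480/540 nm, 3 min, 1 s reads; 15 concentrations, triplicate.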

[5] = p53 small molecule agonists, cell-based qHTS assay with human liver microsomes: qHTS cell viability counter screen (AID 1963579); note: nearly all actives have a fitted effect of over 45% in size
Method in brief: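 HLM-supplemented (0.5 mg/mL final) and NADPH-supplemented (0.5 mg/mL final) p53RE-bla cultures, 4,000 cells per well, were dosed with compounds in DMSO for 16 h at 37 C; luminescent ATP detection (CellTiter-Glo, 30 min, room temperature) quantified surviving cells.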

[6] = p53 small molecule agonists, cell-based qHTS assay with rat liver microsomes: qHTS cell viability counter screen (AID 1963580); note: nearly all actives have a fitted effect of over 45% in size; note: potency is the fitted concentration of half-maximal effect
Method in brief: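 Luminescent ATP readout (CellTiter-Glo, 30 min at room temperature) reports viability of p53RE-bla HCT-116 cells after 16 h at 37 C with test compounds under metabolic activation by rat liver microsomes and NADPH at 0.5 mg/mL final each.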

[7] = p53 small molecule agonists, cell-based qHTS assay: qHTS cell viability counter screen (AID 1963581); note: nearly all actives have a fitted effect of over 45% in size
Method in brief: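 Cytotoxicity read-out: ATP-based luminescence (CellTiter-Glo, 30 min RT) measured in the same wells as the p53 reporter assay, HCT-116 p53RE-bla cells, 16 h compound exposure at 37 C.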

[8] = molecular target: 5-hydroxytryptamine receptor 2A (Homo sapiens) (UniProt P28223); experiment: 5-hydroxytryptamine receptor 2A (HTR2A) small molecule antagonists, cell-based qHTS assay (AID 1963586); note: nearly all actives have a fitted effect of over 45% in size; note: potency is the fitted concentration of half-maximal effect
Chain of 5-hydroxytryptamine receptor 2A (Homo sapiens) (P28223 whole entry, looked up): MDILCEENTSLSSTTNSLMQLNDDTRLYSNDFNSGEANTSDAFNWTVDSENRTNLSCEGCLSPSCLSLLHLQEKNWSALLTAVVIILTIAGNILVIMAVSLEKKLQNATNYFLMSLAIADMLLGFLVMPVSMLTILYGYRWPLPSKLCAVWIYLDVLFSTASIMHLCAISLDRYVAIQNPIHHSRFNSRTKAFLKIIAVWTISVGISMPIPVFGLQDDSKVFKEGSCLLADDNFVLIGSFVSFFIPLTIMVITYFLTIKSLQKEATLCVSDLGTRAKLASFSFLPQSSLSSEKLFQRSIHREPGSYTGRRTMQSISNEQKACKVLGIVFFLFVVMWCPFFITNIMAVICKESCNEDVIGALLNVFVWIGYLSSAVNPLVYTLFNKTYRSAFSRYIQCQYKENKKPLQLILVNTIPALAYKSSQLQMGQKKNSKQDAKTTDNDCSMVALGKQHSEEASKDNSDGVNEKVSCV
Method in brief: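 CHO cells stably expressing human HTR2A were plated for 18 h at 37 C, then loaded with calcium dye for 1 h. Compounds were preincubated 5 min at room temperature before DOI (4 nM solution) was added. Kinetic fluorescence was read for 3 min.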

[9] = molecular target: Muscarinic acetylcholine receptor M1 (Homo sapiens) (UniProt P11229); experiment: Cholinergic receptor muscarinic 1 (CHRM1) small molecule antagonists, cell-based qHTS assay (AID 1963588); note: nearly all actives have a fitted effect of over 40% in size; note: potency is the fitted concentration of half-maximal effect
Chain of Muscarinic acetylcholine receptor M1 (Homo sapiens) (P11229 whole entry, looked up): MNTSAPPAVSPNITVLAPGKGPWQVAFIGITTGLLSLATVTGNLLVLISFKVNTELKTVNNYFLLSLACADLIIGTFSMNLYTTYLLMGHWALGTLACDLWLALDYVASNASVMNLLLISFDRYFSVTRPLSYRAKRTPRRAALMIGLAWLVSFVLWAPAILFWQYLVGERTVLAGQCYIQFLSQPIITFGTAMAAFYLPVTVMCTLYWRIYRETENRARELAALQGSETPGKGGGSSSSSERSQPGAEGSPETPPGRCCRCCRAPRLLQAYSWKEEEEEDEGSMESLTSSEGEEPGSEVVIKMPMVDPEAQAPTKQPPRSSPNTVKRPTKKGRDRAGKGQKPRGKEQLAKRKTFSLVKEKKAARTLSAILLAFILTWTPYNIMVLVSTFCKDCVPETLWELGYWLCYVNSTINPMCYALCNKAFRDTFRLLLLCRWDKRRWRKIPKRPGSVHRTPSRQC
Method in brief: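 Compounds were tested at 15 concentrations in three independent runs. Dye-loaded CHRM1-CHO cells were exposed 5 min at room temperature before stimulation by acetylcholine added at 50nM. Intracellular calcium was read kinetically on FDSS for 3 min.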

[10] = molecular target: Muscarinic acetylcholine receptor M1 (Homo sapiens) (UniProt P11229); experiment: Cholinergic receptor muscarinic 1 (CHRM1) small molecule agonists, cell-based qHTS assay (AID 1963589); note: nearly all actives have a fitted effect of over 35% in size
Method in brief: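 Calcium flux read-out: kinetic fluorescence at 1 sec intervals after pin-tool compound addition to dye-loaded CHRM1-CHO cells (human M1). Agonist mode; 15 concentrations tested in triplicate independent runs.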

[11] = cAMP Responsive Elements (CRE) small molecule agonists, cell-based qHTS assay (AID 1963590)
Method in brief: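 Beta-lactamase reporter readout: LiveBLAzer B/G FRET substrate, 2 h at room temperature, added after 3 h compound treatment of CRE-bla HEK 293T cells at 37 C/5% CO2.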

[12] = cAMP Responsive Elements (CRE) small molecule antagonists, cell-based qHTS assay (AID 1963591; active = well fitted inhibition curve with a large enough effect in the signal ratio in the repeat runs, not every such curve was filed as active; the % refers to the signal ratio; note: potency is the fitted concentration of half-maximal effect)
Method in brief: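 HEK293T CRE-bla; 18 h preincubation; compound pin-transfer; NKH477 0.25 uM final, 3 h, 37 C; LiveBLAzer FRET substrate 2 h RT.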

[13] = molecular target: Beta-2 adrenergic receptor (Homo sapiens) (UniProt P07550); experiment: Adrenergic beta2 receptor (ADRB2) small molecule antagonists, cell-based qHTS assay (AID 1963592); note: nearly all actives have a fitted effect of over 50% in size; note: potency is the fitted concentration of half-maximal effect
Chain of Beta-2 adrenergic receptor (Homo sapiens) (P07550 whole entry, looked up): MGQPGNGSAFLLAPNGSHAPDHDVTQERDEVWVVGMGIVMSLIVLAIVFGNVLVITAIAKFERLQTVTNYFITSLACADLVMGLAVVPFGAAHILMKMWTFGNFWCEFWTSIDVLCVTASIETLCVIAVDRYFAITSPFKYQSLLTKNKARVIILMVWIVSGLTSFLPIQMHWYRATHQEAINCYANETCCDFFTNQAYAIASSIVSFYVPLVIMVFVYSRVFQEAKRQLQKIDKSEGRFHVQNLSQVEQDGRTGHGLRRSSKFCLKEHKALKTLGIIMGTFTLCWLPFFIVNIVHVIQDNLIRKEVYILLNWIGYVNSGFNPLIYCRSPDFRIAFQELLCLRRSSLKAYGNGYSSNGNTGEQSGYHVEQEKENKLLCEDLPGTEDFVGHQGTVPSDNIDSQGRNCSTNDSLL
Method in brief: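 Assay format: CHO-ADRB2 cells, 18-20hr seeding at 37C/5% CO2, then compound plus 1nM isoproterenol agonist mix for 0.5hr RT. Homogeneous time-resolved fluorescence cAMP detection after 1hr, expressed as 665/615 nm ratio.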

[14] = molecular target: D(2) dopamine receptor (Homo sapiens) (UniProt P14416); experiment: Dopamine D2 receptor (DRD2) small molecule antagonists, cell-based qHTS assay (AID 1963595; active = well fitted inhibition curve with a large enough effect in the signal ratio in the repeat runs, with a control signal flat; the % refers to the signal ratio; note: potency is the fitted concentration of half-maximal effect)
Chain of D(2) dopamine receptor (Homo sapiens) (P14416 whole entry, looked up): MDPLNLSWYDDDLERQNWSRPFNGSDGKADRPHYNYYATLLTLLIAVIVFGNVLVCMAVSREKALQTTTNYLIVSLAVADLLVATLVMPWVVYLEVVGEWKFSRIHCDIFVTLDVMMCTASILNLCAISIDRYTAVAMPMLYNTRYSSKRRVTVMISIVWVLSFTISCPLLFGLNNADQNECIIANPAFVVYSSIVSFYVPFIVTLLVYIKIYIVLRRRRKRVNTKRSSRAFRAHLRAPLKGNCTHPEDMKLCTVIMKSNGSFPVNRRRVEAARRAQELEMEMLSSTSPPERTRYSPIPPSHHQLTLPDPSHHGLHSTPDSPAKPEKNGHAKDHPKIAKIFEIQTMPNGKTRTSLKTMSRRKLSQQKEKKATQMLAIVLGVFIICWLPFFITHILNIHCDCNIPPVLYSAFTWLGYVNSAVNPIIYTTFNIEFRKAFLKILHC
Method in brief: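 Antagonist mode in DRD2-HEK293 cells: after compound addition with 0.1 mM Ro20-1724, cells received quinpirole (12 nM) and NKH477 (200 nM) for 30 min at room temperature; HTRF cAMP read after 1 h detection.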

[15] = molecular target: 5-hydroxytryptamine receptor 2A (Homo sapiens) (UniProt P28223); experiment: 5-hydroxytryptamine receptor 2A (HTR2A) small molecule agonists, cell-based qHTS assay (AID 1963587); note: nearly all actives have a fitted effect of over 30% in size; note: potency is the fitted concentration of half-maximal effect
Method in brief: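 HTR2A-CHO cells, plated 18 h at 37 C/5% CO2, dye-loaded 1 h at 37 C; compounds in DMSO added by pin tool (agonist mode). Intracellular calcium flux read as kinetic fluorescence on FDSS over 2 min at 1 s intervals.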

[16] = molecular target: D(2) dopamine receptor (Homo sapiens) (UniProt P14416); experiment: Dopamine D2 receptor (DRD2) small molecule agonists, cell-based qHTS assay (AID 1963594); note: nearly all actives have a fitted effect of over 35% in size
Method in brief: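 HEK293 cells stably expressing DRD2 were cultured 24 h at 37 C, then given Ro20-1724 (0.1 mM final) and compounds for 10 min at room temperature. NKH477 (200nM) was then added for 30 min. cAMP was read by HTRF.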

[17] = molecular target: Beta-2 adrenergic receptor (Homo sapiens) (UniProt P07550); experiment: Adrenergic beta2 receptor (ADRB2) small molecule agonists, cell-based qHTS assay (AID 1963593);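 note: CHO cells stably overexpressing human ADRB2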
Method in brief: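 CHO cells stably over-expressing ADRB2 were plated overnight at 37C, then dosed with compounds plus a stimulation mix containing 100uM IBMX and 25uM Ro-20-1724 for 0.5hr at room temperature. cAMP was measured by HTRF competition, 1hr.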

[18] = p53 small molecule agonists, cell-based qHTS assay (AID 1963582; active = well fitted activation curve with a large enough effect in the signal ratio in the repeat runs, not every such curve was filed as active; the % refers to the signal ratio)
Method in brief: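 Fluorescence intensity read-out of a beta-lactamase reporter under a p53 response element. Cells were exposed to DMSO-dissolved compounds for 16 h at 37 C, then developed with FRET substrate for 2 h at RT.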

Measured: Potency

CC(C)(C)c1cc(CCC(=O)OCC(COC(=O)CCc2cc(C(C)(C)C)c(O)c(C(C)(C)C)c2)(COC(=O)CCc2cc(C(C)(C)C)c(O)c(C(C)(C)C)c2)COC(=O)CCc2cc(C(C)(C)C)c(O)c(C(C)(C)C)c2)cc(C(C)(C)C)c1O
not listed: [15] | [16] | [17] | [18]
inactive: all other assays above

Cc1c(Cl)c(=O)oc2cc(O)ccc12
not listed: [11] | [12] | [13] | [17] | [18]
inactive: all other assays above

CNc1ccc([N+](=O)[O-])cc1
not listed: [18]
inactive: all other assays above

CN1CCC(Nc2ncc3ncnc(Nc4ccc(F)c(Cl)c4)c3n2)CC1
active: [9] 8.18 µM
not listed: [7] | [11] | [12] | [17] | [18]
inactive: all other assays above

CCCc1nc(C)c2c(=O)[nH]c(-c3cc(S(=O)(=O)N4CCN(CC)CC4)ccc3OCC)nn12
not listed: [11] | [12] | [17] | [18]
inactive: all other assays above

CC(C)(O)c1ccc(C(C)(C)O)cc1
not listed: [10] | [13] | [16] | [17] | [18]
inactive: all other assays above

CCN(CC)CCOc1ccc2c(c1)C(=O)c1cc(OCCN(CC)CC)ccc1-2
active: [1] 33.5 µM | [12] 29.8 µM
not listed: [13] | [14] | [16] | [17] | [18]
inactive: all other assays above

O=C1CC[C@@H](C(=O)O)N1
not listed: [7] | [18]
inactive: all other assays above

CC(C)(C)C1CCCCC1=O (stereo not drawn)
not listed: [17] | [18]
inactive: all other assays above

CC(N=C(NC#N)Nc1ccncc1)C(C)(C)C (stereo not drawn)
not listed: [7] | [17] | [18]
inactive: all other assays above

CCCC(CC)CCCCCCCN (stereo not drawn)
active: [8] 24.2 µM | [15] 44.7 µM
not listed: [9] | [17]
inactive: all other assays above

OC(CCN1CCCCC1)(c1ccccc1)C1CCCCC1 (stereo not drawn)
inactive: [1] | [2] | [3] | [4] | [5] | [6] | [7] | [13] | [16]

c1ccc(-c2nc[nH]c2-c2ccccc2)cc1
active: [8] 3.65 µM
not listed: [9] | [18]
inactive: all other assays above

Cc1c(C)c2c(c(C)c1OC(=O)c1cccnc1)CC[C@@](C)(CCC[C@H](C)CCC[C@H](C)CCCC(C)C)O2
not listed: [18]
inactive: all other assays above

Cc1ccc(-c2cc(C(F)(F)F)nn2-c2ccc(S(N)(=O)=O)cc2)cc1
active: [13] 60.9 µM
60.9 µM (active) and inactive: [14]
36.2 µM (active) and inactive: [6]
inactive: [1] | [2] | [3] | [4] | [5] | [7] | [17] | [16]
